Measurements from ChEMBL document CHEMBL3988442, “University of Dundee, Small-Polar-MMV Screening Library” (2021).
Screen size: about 38,000 compounds; about 1,200 (3.2%) showed an effect of 50% or more. The median lay at about -58%. Only a selection was taken, and strong results are over-represented in it overall.

Tested on: Plasmodium falciparum
Assay: Calibr Malaria Delayed Death Assay SOP
Assay type: functional, organism-based
Design: scale not given: in the data most compounds retested in dose-response had high values
Settings: concentration 4.99e-06 (unit not given; other assays of the set use mol/L)

SMILES | Percent Effect [%]
COc1ccc(-c2nc3c([nH]2)CCCNC3=O)cc1OC | -190.2
Cc1[nH]c2c(F)cccc2c1CC(=O)NC1CCCCNC1=O (stereo unspecified) | -28.67
O=C(Nc1cccc(OCc2ccc(F)cc2)c1)C1COCCO1 (stereo unspecified) | -50.82
Cc1ccc(CNC(c2ccc(F)cc2)c2nccn2C)o1 (stereo unspecified) | -33.59
CC(C)CNC(=O)CNc1c(NCc2ccncc2)c(=O)c1=O | -63.87
CCOc1cccc(CNc2ccccc2C(F)(F)F)c1O | -100.4
CN1CCC(N(Cc2ccncc2)Cc2nc3c(s2)CCCC3)CC1 | 7.357
Cn1nc(-c2ccccc2)c(Br)c1C(=O)O | -35.19
O=C(c1ccsc1)N1CCC2(CC1)CCN(S(=O)(=O)C1CC1)CC2 | 5.88
Cl.Cl.c1ccc2c(c1)C(NC1CCCC1)CC21CCNCC1 (stereo unspecified) | 74.54
CC1(C)COCCN1C(=O)c1ccc(Cn2cncn2)cc1 | -28.18
CCOc1cccc(CNc2ccccc2C(=O)OC)c1O | -51.83
CCN(CC)[C@H]1COC[C@@H]2CN(Cc3cnn(C)c3)C[C@@H]21 | -7.149
CSCCC(Nc1nc(C)cc(C)n1)C(=O)NC(C)(C)CO (stereo unspecified) | -11.3
CCN1CCC2(CC1)CC(Nc1ncccn1)CO2 (stereo unspecified) | -15.58
Cc1cc(C)cc(CN2CCC3(CC2)CC(Nc2ncccn2)CO3)c1.O=C(O)C(F)(F)F (stereo unspecified) | 60.22
COCC(c1ccccn1)N(C)C(=O)c1cc(-c2ccccc2O)n[nH]1 (stereo unspecified) | -47.61
COc1c(CNCC(c2cccc(F)c2)N(C)C)c(C(C)C)nn1C (stereo unspecified) | 19.73
O=C(NCC1(O)CCC1)c1c(O)cc(Cl)cc1Cl | -101.6
CCOCc1nc(N2CCCC2)sc1C(=O)NCc1ccco1 | -71.71
Cc1ccc(C(CNCc2ccncc2)N2CCOCC2)s1 (stereo unspecified) | -46.8
CCOCC1CCN(C(=O)Nc2ccc3c(c2)CCCO3)C1 (stereo unspecified) | -56.87

SMILES | Percent Effect [%]
OC(COCc1cccs1)Cn1cc(Cl)cn1 (stereo unspecified) | -34.56
CC(C)N1CCOC(Cc2nn3c(Cc4ccccc4)nnc3s2)C1 (stereo unspecified) | -78.89
NC(=O)c1ccc(N2CCCCC2)c(NC(=O)c2cc(Br)ccc2F)c1 | -77.22
COc1ccc(-c2cc(C3CCN(C(C)=O)CC3)ccn2)cc1 | -100.7
COC(=O)CCC(=O)NCc1cccnc1N1CCc2ccccc2C1 | 58.06
Clc1cc(NCc2ccncc2)nc2[nH]ccc12 | 63.3
C[C@]1(O)CCN(Cc2c[nH]cn2)C[C@@H]1Oc1cccc(F)c1 | -164.2
O=C(COc1coc(CN2CCCC2)cc1=O)Nc1cc(Cl)ccc1Cl | 79.74
Cc1ncc(CN(C)CC(O)c2cccc(C(F)(F)F)c2)s1 (stereo unspecified) | 53.4
CC(O)CN1CCc2[nH]nc(C(c3ccccc3)c3ccccc3)c2C1 (stereo unspecified) | 40.85
Cn1cc(CNCCc2cccnc2)c(-c2cccnc2)n1 | -43.46
Clc1ccc(C2(CNC3=NCCN3)CCCC2)cc1.I | 83.48
Cc1ccc2[nH]c(CN3CC[C@@H](N4CCN(C)CC4)[C@H](O)C3)c(C)c2c1 | -45.01
CC1=NOC(C(=O)N(C)CCCn2nc(C)cc2C)C1 (stereo unspecified) | -92.45
CO[C@@H]1CCN(c2nnc(C)s2)C[C@@H]1Cc1ccccc1.O=C(O)C(F)(F)F | -42.62
Cc1cnc(N2CCC3(CC2)CC3CN(C)Cc2cccnc2)nc1.O=C(O)C(F)(F)F.O=C(O)C(F)(F)F (stereo unspecified) | -34.71
CO[C@H]1CN(C(C)C)C[C@@H]1NC(=O)Nc1ccc2oc(C)cc2c1 | -10.12
NC(=O)C1CCN(CCCNC(=O)Nc2nncs2)CC1 | -69.85
O=C(O)C(F)(F)F.O=C(c1cnccn1)N1C[C@@H](OCc2ccncc2)[C@@H]2OCCC[C@@H]21 | -88.13
Cl.Cl.O[C@@H]1C[C@@](CNCc2ccc(F)cc2)(COc2cccnc2)C[C@@H]1O | 40.62
Cc1cc(C)n(C2CN(CC(O)Cn3cccn3)C2)n1 (stereo unspecified) | -132.3
CCc1c(C)sc2nc3n(CCN(C)C)nc(SC)n3c(=O)c12 | 13.06

SMILES | Percent Effect [%]
O=C1CC(c2ccc3c(c2)OCO3)c2c(n3ccsc3nc2=O)N1 (stereo unspecified) | -91.85
Cc1ncc(-c2ccnc(N3CCC[C@@H]3CO)n2)c(-c2cccnc2)n1 | -29.65
O=C1CCCCN1CCC(=O)N1CCCCC1c1ccc(F)cc1 (stereo unspecified) | -57.96
Cc1cnn(CCNCc2nccn2CC(F)(F)F)c1 | 12.08
CC(C)c1ccc(CN2CCC3(CCCN(c4nncs4)C3)C2)cc1.O=C(O)C(F)(F)F (stereo unspecified) | 73.03
CNS(=O)(=O)c1cccc(C(C)NCc2ccco2)c1 (stereo unspecified) | 0.2758
Cc1nn(C)c(N2CCOCC2)c1CNCC1CCS(=O)(=O)C1 (stereo unspecified) | -69.07
CC(C)c1cc(NC(=O)CN2CCCC2Cn2cncn2)on1 (stereo unspecified) | -56.31
CCc1cnc(CN(C)C2CCN(CCCS(=O)(=O)NC)C2)o1 (stereo unspecified) | -85.83
CN(C)c1nc(N)nc(CN2CCCC2c2cccs2)n1 (stereo unspecified) | 52.44
Cc1[nH]nc(CCC(=O)N2CCc3c(nc[nH]c3=O)C2)c1C | -169.9
Cc1n[nH]cc1C(=O)NCc1cccnc1N1CCc2ccccc2C1 | 75.05
CCNc1nc(C)c(C(=O)N(C)Cc2nc(CC)no2)s1 | -30.42
O=C1CCCN1Cc1nnc2n1CCCN(C(=O)c1ccc[nH]1)C2 | -52.27
CO[C@H]1CCN(C2CCC2)[C@@H]2CN(Cc3ccncc3)C[C@H]12.O=C(O)C(F)(F)F.O=C(O)C(F)(F)F.O=C(O)C(F)(F)F | -45.55
Cc1nc2oc(C(=O)N3CCOCC3)c(N)c2c2c1CCCC2 | -269.1
CC(C)[C@]1(O)CN(C(=O)C2(Cn3cccn3)CC2)C[C@H]1C | -13.49
CCN(CC)C(CNS(=O)(=O)c1ccc(C(=O)NC)cc1)c1ccco1 (stereo unspecified) | -34.47
CCOCC1CCN(C(=O)Nc2ccc3c(c2)CCCN3C)C1 (stereo unspecified) | 57.13
C=C(C)CNCC1(O)CCCN(Cc2ccc(F)c(F)c2)C1=O (stereo unspecified) | -91.62
Cc1ccc2c(c1)N(C(=O)c1c[nH]c(C)cc1=O)CC(C)O2 (stereo unspecified) | -44.94
O=C(Cc1ccc2c(c1)CCC2)NC1CCN(Cc2ccccc2)CC1 | 27.79
